The values that follow come from PubChem BioAssay (NCI).

This is part of a sample that, as a whole, favours compounds with a hit. Of some 83,000 tested, about 20% had one in any assay.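 Assay: single dose, 48 h. Readout: percent growth (0 = no net growth; negative = cell death). Active: <10.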 A number with no mark means an inactive call. Calls of active or inactive are those of the source.

Among the test systems are SR leukemia; RPMI-8226 leukemia; OVCAR-8 ovarian; OVCAR-5 ovarian; OVCAR-4 ovarian; SK-OV-3 ovarian; IGROV1 ovarian; OVCAR-3 ovarian; HS 578T breast; NCI/ADR-RES ovarian.
Holding throughout (experiment): NCI-60 one-dose screen, 48 h (100 = growth as untreated, 0 = no growth, -100 = all killed)
What all share (conditions): 10 µM unless noted

On to `CS(=O)(=O)c1ccc(-c2cc(-c3nnc(SCC(=O)Nc4ccc(C(=O)/C=C/c5ccc(Cl)cc5)cc4)n3-c3ccccc3)c3ccccc3n2)cc1`, for which the growth in the assay with SR leukemia is 94.1%; with RPMI-8226 leukemia, 74.2%; with OVCAR-8 ovarian it was 86.1%; in the assay with OVCAR-5 ovarian, 95.1%; with OVCAR-4 ovarian, 102%; in the assay with SK-OV-3 ovarian, 110%. In addition, the growth with IGROV1 ovarian was 91.9%; in the assay with OVCAR-3 ovarian, 102%; with HS 578T breast it was 89.5%; in the assay on NCI/ADR-RES ovarian, 94.6%.

Turning to `COc1ccc(C(=O)c2cc(C)c(OC)c(C)c2)c(OC)c1O`, the growth in the assay on SR leukemia was 18.8%; in the assay on RPMI-8226 leukemia, 25.9%; with OVCAR-8 ovarian, 11.3%; in the assay on OVCAR-5 ovarian, 46.9%; in the assay with OVCAR-4 ovarian it was 41.1%; in the assay with SK-OV-3 ovarian, -10.5% (active). Besides, the growth with IGROV1 ovarian was 25.9%; with OVCAR-3 ovarian, -15.8% (active); in the assay with HS 578T breast, 18.1%; in the assay with NCI/ADR-RES ovarian it was 1.87% (active).

Consider `C(=C\c1n(Cc2ccc3ccccc3c2)c(-c2ccccc2)c(-c2ccccc2)[n+]1Cc1ccc2ccccc2c1)/c1ccccc1`, for which the growth was -37.4% (active) with SR leukemia; -43.9% (active) in the assay with RPMI-8226 leukemia; -65.3% (active) with OVCAR-8 ovarian; -95% (active) with OVCAR-5 ovarian; -85.8% (active) with OVCAR-4 ovarian; -60.1% (active) with SK-OV-3 ovarian. Moreover, the growth in the assay with IGROV1 ovarian was -81.4% (active); in the assay with OVCAR-3 ovarian it was -90.3% (active); in the assay with HS 578T breast, -42.8% (active); in the assay with NCI/ADR-RES ovarian it was 8.24% (active).

Take `N#Cc1ccc(-c2ccc3c(c2)NC(=O)/C3=C\c2ccc[nH]2)cc1`: the growth in the assay on SR leukemia was 22.2%; with RPMI-8226 leukemia, 101%; in the assay with OVCAR-8 ovarian it was 101%; in the assay with OVCAR-5 ovarian, 43.2%; with OVCAR-4 ovarian, 43.3%; in the assay on SK-OV-3 ovarian, 62.6%. The growth is 66.2% in the assay on IGROV1 ovarian, 88.8% with OVCAR-3 ovarian, 103% with HS 578T breast and 100% with NCI/ADR-RES ovarian.

Regarding `COc1ccc(C(=O)c2cc3c(N)c(C(=O)Nc4cccc(Cl)c4C)sc3nc2C)cc1`, the growth in the assay on SR leukemia is -27.1% (active); in the assay with RPMI-8226 leukemia, 1.21% (active); with OVCAR-8 ovarian it was 5.92% (active); in the assay with OVCAR-5 ovarian, 40.9%; in the assay on OVCAR-4 ovarian, 39.2%; in the assay on SK-OV-3 ovarian, 25.9%. In addition, the growth was 24.8% with IGROV1 ovarian, -5.77% (active) in the assay on OVCAR-3 ovarian, 15% in the assay with HS 578T breast and 8.86% (active) with NCI/ADR-RES ovarian.

With `c1cnc2nc3c(cc2c1)oc1ccccc13`, the growth is 80.7% in the assay on SR leukemia; 94.1% in the assay with RPMI-8226 leukemia; 100% with OVCAR-8 ovarian; 105% in the assay with OVCAR-5 ovarian; 103% in the assay on OVCAR-4 ovarian; 121% with SK-OV-3 ovarian. Besides, the growth with IGROV1 ovarian was 97.2%; in the assay on OVCAR-3 ovarian, 115%; in the assay on HS 578T breast, 102%; in the assay with NCI/ADR-RES ovarian it was 100%.

On to `COc1ccccc1Nc1cc(O)c2c(=O)cc(-c3ccccc3)oc2c1`, for which the growth with SR leukemia was 5.75% (active); in the assay with RPMI-8226 leukemia it was 16.4%; in the assay on OVCAR-8 ovarian, 32.4%; in the assay with OVCAR-5 ovarian it was 78.1%; in the assay on OVCAR-4 ovarian, 65.6%; with SK-OV-3 ovarian it was 50.7%. In addition, the growth in the assay on IGROV1 ovarian was 51.4%; in the assay on OVCAR-3 ovarian it was 5.9% (active); in the assay with HS 578T breast, 45.6%; in the assay on NCI/ADR-RES ovarian it was 11.5%.

Regarding `COc1cccc(CCC(=O)c2cc3c(N)c(C(=O)Nc4ccccc4)sc3nc2C)c1`, the growth in the assay on SR leukemia is 16.2%; with RPMI-8226 leukemia it was 43.8%; with OVCAR-8 ovarian, 60.2%; in the assay on OVCAR-5 ovarian, 48.6%; with OVCAR-4 ovarian, 53.9%; in the assay on SK-OV-3 ovarian, 56.8%. In addition, the growth in the assay on IGROV1 ovarian is 34%; in the assay on OVCAR-3 ovarian, 18%; in the assay on HS 578T breast, 21.5%; with NCI/ADR-RES ovarian, 12.2%.

Take `COc1ccc(/C=C2\COc3ccc(-c4ccccc4)cc3C2=O)cc1O`: the growth in the assay on SR leukemia was -10.8% (active); with RPMI-8226 leukemia, -21.6% (active); in the assay on OVCAR-8 ovarian, 13.1%; in the assay on OVCAR-5 ovarian, 53.7%; with OVCAR-4 ovarian, 80.5%; in the assay with SK-OV-3 ovarian it was 57.6%. For the same compound, the growth in the assay with IGROV1 ovarian was 7.03% (active); in the assay on OVCAR-3 ovarian it was 2.7% (active); in the assay on HS 578T breast it was -1.69% (active); in the assay on NCI/ADR-RES ovarian, 22.6%.

Regarding `COc1ccc(-c2ncc(-c3ccccc3)[nH]2)cc1OC`, the growth in the assay with SR leukemia is 11%; in the assay with RPMI-8226 leukemia, 89.5%; in the assay with OVCAR-8 ovarian, 113%; in the assay with OVCAR-5 ovarian it was 113%; with OVCAR-4 ovarian, 116%; with SK-OV-3 ovarian, 125%. Besides, the growth is 119% in the assay on IGROV1 ovarian, 103% in the assay on OVCAR-3 ovarian, 102% with HS 578T breast and 121% in the assay on NCI/ADR-RES ovarian.

On to `C[C@H]1[C@H](C)CC[C@]2(CO)CC[C@]3(C)C(=CC[C@@H]4[C@@]5(C)CCCNC(C)(C)[C@@H]5CC[C@]43C)[C@H]12`, for which the growth with SR leukemia was -49.9% (active); in the assay with RPMI-8226 leukemia, -39.7% (active); in the assay with OVCAR-8 ovarian it was 9.93% (active); in the assay on OVCAR-5 ovarian, 28.4%; in the assay with OVCAR-4 ovarian, 18.5%; in the assay with SK-OV-3 ovarian, 69.6%. Further, the growth in the assay with IGROV1 ovarian was -57.9% (active); with OVCAR-3 ovarian, 6.84% (active); in the assay with HS 578T breast it was 10.5%; with NCI/ADR-RES ovarian it was 17.6%.

Turning to `COc1cc(-c2nc3sccn3c2-c2ccnc(NCCNS(=O)(=O)c3ccc(F)cc3)n2)ccc1F`, the growth was 8.1% (active) in the assay on SR leukemia; -39.4% (active) with RPMI-8226 leukemia; -9.78% (active) in the assay on OVCAR-8 ovarian; 56% in the assay on OVCAR-5 ovarian; 10.8% in the assay on OVCAR-4 ovarian; 22.9% in the assay on SK-OV-3 ovarian. For the same compound, the growth in the assay with IGROV1 ovarian was 3.95% (active); with OVCAR-3 ovarian, 25.3%; in the assay on HS 578T breast it was 28.4%; in the assay with NCI/ADR-RES ovarian it was 8.6% (active).

For the compound `Brc1ccc(C2CC(c3cccc(Nc4ccncc4)c3)=NN2c2ccccc2)cc1` (stereo not given), the growth in the assay with SR leukemia was 4.53% (active); in the assay with RPMI-8226 leukemia it was 50.5%; with OVCAR-8 ovarian, 77.6%; in the assay with OVCAR-5 ovarian, 89.3%; in the assay on OVCAR-4 ovarian it was 70.3%; in the assay on SK-OV-3 ovarian, 84.4%. Besides, the growth in the assay with IGROV1 ovarian is 58.3%; with OVCAR-3 ovarian, 80%; in the assay on HS 578T breast it was 90.9%; in the assay with NCI/ADR-RES ovarian, 79.2%.
